Data published in PubChem BioAssay (EPA / NIEHS).
“And” between values parts separate entries of the source, which are not always exact repeats. Equal entries are not always repeated. More than one record can exist for a structure, and the calls need not agree. The source made the active and inactive calls. Rule for the calls: active = hit-call score of the fitted dose curve at least 0.9, where 1 is the maximum; inactive = score below 0.9.

Experiment: CCTE_Shafer_MEA_dev_network_spike_peak: CCTE's Neural Network Formation Assay for Mean Number of Electrodes in Network Spike, Shafer Lab (AID 2284049)
Protocol: CCTE_Shafer_MEA_dev assay is conducted using Axion Biosystems 48 well microelectrode array (MEA) plates and Maestro recording system. Each well of the MEA plate contains a grid of 16 microelectrodes embedded in the culture surface. Electrically active cells, such as neurons, can be cultured over the electrodes, and electrical activity in these cells can be recorded extracellularly. The spontaneous firing of neurons is captured from each electrode on a microsecond timescale providing both temporally and spatially precise data. […] The CCTE_Shafer_MEA_dev assay uses primary cultures of rat cortical neurons. Recordings are made on days post-plating 5, 7, 9 and 12. As these cultures mature over time, neural networks develop functional activity and form cohesive networks in which electrical activity can be highly coordinated. CCTE_Shafer_MEA_dev_network_spike_peak is 1 of 19 assay components of the CCTE_Shafer_MEA_dev assay. It measures the average number of electrodes participating at the peak of a network spike (the peak of a temporally-clustered group of action potential firing across multiple electrodes) during a recording in a microelectrode array (MEA) using Axion Biosystems Maestro 768 channel amplifier with the AxIS adaptive spike detector. To collapse across multiple recordings made on days post-plating 5, 7, 9 and 12, the trapezoidal area-under-the-curve of the component is calculated.Data from the assay component CCTE_Shafer_MEA_dev_network_spike_peak was analyzed into 1 assay endpoint. This assay endpoint, CCTE_Shafer_MEA_dev_network_spike_peak, was analyzed in the negative analysis fitting direction relative to DMSO as the negative control and baseline of activity. Using a type of functional reporter, gain or loss-of-signal activity can be used to understand electrical activity.
On the day prior to culture, each well was coated thoroughly with 150 uL of 0.05% polyethyleneimine (PEI, Sigma Cat P3143) in 50 mM HEPES (Sigma Cat H7523) at a pH of 8. The plate was incubated at 37C for one hour. PEI was rinsed out with 500 uL of sterile water three times. Plates were stored at 4C until the day of culture. This culture was plated at a seeding density of 1.5 x 10^5 cells/well on a 48-well MEA plate, prepared as described above. Cells were administered via a 25 uL media/laminin ([…]; Sigma Cat L2020-1MG) drop directly onto the microelectrode array, as adding the cells with the laminin results in better attachment than pre-coating with laminin. After 2 hours, an additional 475 uL of cortical media was added and the cells returned to the incubator. Exposure starts at day 0 of plating and is continued over twelve days of network development until the experiment is terminated. Cells are fed with fresh medium on DIV 5 and 9, following the recordings on those days. The entire volume of media in the well is exchanged and any vehicle or compound treatment is renewed. Complete details are found in OP-NHEERL/ISTD/SBB/TJS/2015-03-r0 (available on request, email shafer.tim@epa.gov). Measurement of the electrical activity is non-invasive, and recordings can be made from the same plate over multiple different days of the culture. In cortical neurons, this allows for the measurement of extracellular action potentials over the period during which networks form in the MEA plate.
For NS(=O)(=O)C(F)(F)C(F)(F)C(F)(F)C(F)(F)C(F)(F)C(F)(F)C(F)(F)C(F)(F)F, the AC50 was 26.7 µM (active) and the outcome was “inactive”.
In the case of ClC1=C(Cl)[C@]2(Cl)[C@@H]3[C@H]4C[C@H]([C@@H]5O[C@H]45)[C@@H]3[C@@]1(Cl)C2(Cl)Cl, the outcome was “inactive”.
In the case of ClC1=C(Cl)[C@]2(Cl)[C@@H]3[C@@H]4C[C@@H]([C@H]5O[C@@H]45)[C@@H]3[C@@]1(Cl)C2(Cl)Cl, the AC50 was 10.8 µM (active).
With ClC(Cl)=C(c1ccc(Cl)cc1)c1ccc(Cl)cc1 the AC50 was 4 µM (active).
In the case of C=CC(N)=O, the outcome was “inactive”.
In the case of O=S(=O)(O)C(F)(F)C(F)(F)C(F)(F)C(F)(F)C(F)(F)C(F)(F)F, the outcome was “inactive” and the AC50 was 9.07 µM (active).
With CCC(C)(c1ccc(O)cc1)c1ccc(O)cc1 the AC50 was 10 µM (active).
In the case of ClC1=C(Cl)[C@]2(Cl)[C@@H]3[C@@H](Cl)[C@H]4O[C@H]4[C@@H]3C1(Cl)C2(Cl)Cl, the AC50 was 25 µM (active).
With CCOP(=S)(OCC)SCSC(C)(C)C the AC50 was 23.1 µM (active) and 13.9 µM (active).
For O=C(O)C(F)(F)C(F)(F)C(F)(F)C(F)(F)C(F)(F)C(F)(F)C(F)(F)C(F)(F)F, the outcome was “inactive”.
With O=C(O)C(F)(F)C(F)(F)C(F)(F)C(F)(F)C(F)(F)F the outcome was “inactive”.
For O=S(=O)(O)C(F)(F)C(F)(F)C(F)(F)C(F)(F)F, the outcome was “inactive” and the AC50 was 15 µM (active).
In the case of CO/C=C(/C(=O)OC)c1ccccc1COc1cccc(C(F)(F)F)n1, the AC50 was 212 nM (active) and 741 nM (active).
With Clc1ccc(C(c2ccccc2Cl)C(Cl)(Cl)Cl)cc1 (stereo not given) the AC50 was 2.73 µM (active).
With COc1ccc(O)c(C(C)(C)C)c1 the outcome was “inactive”.
With Oc1ccc(C(c2ccc(O)cc2)(C(F)(F)F)C(F)(F)F)cc1 the AC50 was 16.9 µM (active) and 18.5 µM (active).
For c1cc2ccc3cccc4ccc(c1)c2c34, the outcome was “inactive”.
